In PubChem BioAssay (Tox21):
A number with no mark means an inactive call. Results filed as inconclusive are left out. A call without a number means that no potency is given here. Calls of active or inactive are those of the source. Unless noted, the call rests on the fitted dose curve; in most records, active means well fitted curve in the direction sought with a large enough effect in the repeat runs; inconclusive means weak or mixed curves; inactive means no such curve, though single readings can be large; an effect the other way counts as inactive or inconclusive.

How the values were obtained:
[1] = qHTS assay for small molecule agonists of the p53 signaling pathway (AID 651631; calls by dose curve; further: nearly all actives have a fitted effect of over 15% in size)
How it was run: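 HCT-116 cells carrying a stable p53 response element–beta-lactamase reporter were plated, rested 5 h at 37 °C, then exposed to compound in DMSO for 16 h at 37 °C; reporter activity was read as FRET substrate fluorescence after 2 h at room temperature.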

[2] = qHTS assay for small molecules that induce genotoxicity in human embryonic kidney cells expressing luciferase-tagged ATAD5 (AID 651632); further: nearly all actives have a fitted effect of over 15% in size
How it was run: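 A rise in luciferase signal from ATAD5-tagged HEK293T cells marks genetic stress. Cells were exposed to compounds for 16 hr at 37C, 5% CO2, then luciferase was quantified after a 30 min room-temperature incubation with Amplite.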

[3] = qHTS assay for small molecules that induce genotoxicity in human embryonic kidney cells expressing luciferase-tagged ATAD5 - cell viability (AID 651634; calls by dose curve; further: nearly all actives have a fitted effect of over 25% in size; further: potency means the concentration at half of the fitted maximal effect)
How it was run: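 Cytotoxicity counter-readout: after 15.5 hr compound treatment at 37C, live-cell protease activity in ATAD5-luciferase HEK293T cells measured by CellTiter-Fluor fluorescence, 30 min development at 37C.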

[4] = qHTS assay to test for compound auto fluorescence at 590 nm (red) in HepG2 cells (AID 720674)
How it was run: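 Intrinsic compound fluorescence in the red window (Ex/Em 540/590 nm) is measured in attached HepG2 cells exposed for 1 hr, DMSO vehicle as baseline, benchmarked to Rose Bengal sodium.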

[5] = qHTS assay to test for compound auto fluorescence at 535 nm (green) in HepG2 cells (AID 720675)
[6] = qHTS assay to test for compound auto fluorescence at 460 nm (blue) in HEK293 cells (AID 720678)
How it was run: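 Triamterene serves as the blue fluorophore standard. Compound signal at 405/460 nm is read in HEK293 wells (2,000 cells, 10% dialyzed FBS) after overnight treatment at 37C.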

[7] = qHTS assay to test for compound auto fluorescence at 535 nm (green) in HEK293 cells (AID 720680)
[8] = qHTS assay to test for compound auto fluorescence at 535 nm (green) in HEK293 cell free culture (AID 720682)
How it was run: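 Read-out: 485/535 nm fluorescence intensity, calibrated against fluorescein. Medium only (DMEM + 10% FBS, no cells); test compound or DMSO vehicle added by pintool before plate reading.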

[9] = qHTS assay to test for compound auto fluorescence at 590 nm (red) in HepG2 cell free culture (AID 720684)
How it was run: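 Readout: intrinsic compound fluorescence at 590 nm emission after 540 nm excitation, scaled to Rose Bengal sodium. Matrix was cell-free MEM with 10% FBS; DMSO vehicle wells served as control.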

[10] = qHTS assay to test for compound auto fluorescence at 460 nm (blue) in HepG2 cell free culture (AID 720685)
How it was run: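 Cell-free plates of MEM plus 10% FBS received 23 nL compound or DMSO vehicle; blue-channel (405/460 nm) intensity scored against triamterene as reference fluorophore.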

[11] = qHTS assay to test for compound auto fluorescence at 535 nm (green) in HepG2 cell free culture (AID 720686)
[12] = qHTS assay to test for compound auto fluorescence at 460 nm (blue) in HepG2 cells (AID 720687)
How it was run: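 Cells (2,000/well in MEM with 10% FBS) attached overnight at 37 C, then were exposed to compound or DMSO for 1 hr at 37 C, 5% CO2. Fluorescence read at Ex/Em 405/460 nm, expressed as triamterene-equivalent signal.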

[13] = biological target: Glucocorticoid receptor (Homo sapiens) (UniProt P04150); assay: qHTS assay to identify small molecule agonists of the glucocorticoid receptor (GR) signaling pathway (AID 720691; active means well fitted activation curve with a large enough effect in the signal ratio in the repeat runs, not every such curve was filed as active; the % refers to the signal ratio)
Chain of Glucocorticoid receptor (Homo sapiens) (P04150 whole entry, looked up): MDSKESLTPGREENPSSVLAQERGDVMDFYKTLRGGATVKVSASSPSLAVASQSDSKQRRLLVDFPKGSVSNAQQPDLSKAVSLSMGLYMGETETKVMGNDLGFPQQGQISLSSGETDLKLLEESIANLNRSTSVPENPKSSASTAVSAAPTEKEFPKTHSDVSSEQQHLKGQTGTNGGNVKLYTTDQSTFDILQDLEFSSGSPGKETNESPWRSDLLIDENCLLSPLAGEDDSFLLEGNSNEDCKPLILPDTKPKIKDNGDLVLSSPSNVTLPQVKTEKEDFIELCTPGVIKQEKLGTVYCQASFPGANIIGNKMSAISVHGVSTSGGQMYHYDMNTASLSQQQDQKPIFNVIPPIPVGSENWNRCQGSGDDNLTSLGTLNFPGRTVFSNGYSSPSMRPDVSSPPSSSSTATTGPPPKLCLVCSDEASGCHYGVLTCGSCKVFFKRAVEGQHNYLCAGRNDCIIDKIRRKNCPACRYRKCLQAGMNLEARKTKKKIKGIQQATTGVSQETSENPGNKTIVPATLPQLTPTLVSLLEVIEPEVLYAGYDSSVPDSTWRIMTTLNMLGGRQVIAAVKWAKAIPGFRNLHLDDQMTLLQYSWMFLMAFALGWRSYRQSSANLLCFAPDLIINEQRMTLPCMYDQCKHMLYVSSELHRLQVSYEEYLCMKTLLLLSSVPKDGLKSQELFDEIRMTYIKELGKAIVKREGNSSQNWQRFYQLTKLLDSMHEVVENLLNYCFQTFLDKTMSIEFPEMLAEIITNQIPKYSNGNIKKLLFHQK
How it was run: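 Agonist-mode qHTS in HeLa cells stably expressing a glucocorticoid-response-element beta-lactamase reporter. Fluorescence intensity read with FRET substrate (2 h, room temperature) after 18 h compound treatment at 37 C.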

[14] = qHTS assay for small molecule agonists of the p53 signaling pathway - cell viability (AID 651633; calls by dose curve; further: nearly all actives have a fitted effect of over 30% in size; further: potency means the concentration at half of the fitted maximal effect)
How it was run: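 p53RE-bla cells, seeded at 4,000 per well and rested 5 h at 37 C/5% CO2, received compounds in DMSO for 16 h at 37 C. CellTiter-Glo was then added, and luminescence was read after 30 min at room temperature to gauge cytotoxicity.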

[15] = qHTS assay for small molecule disruptors of the mitochondrial membrane potential - cell viability (AID 720634; calls by dose curve;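 further: human HepG2 liver cancer cells; series mostly up to about 83 µM; nearly all actives have a fitted effect of over 20% in size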)
How it was run: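 Cytotoxicity was quantified from ATP content by CellTiter-Glo luminescence in the same wells as the MMP dye read-out. HepG2 (2,000 cells/well) were plated overnight and exposed to compounds for 1 hr at 37 C.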

[16] = qHTS assay for small molecule disruptors of the mitochondrial membrane potential (AID 720635); further: potency means the concentration at half of the fitted maximal effect
How it was run: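 HepG2 cells (2,000/well) attached overnight at 37C, then took compound for 1 hr at 37C, 5% CO2. Mito-MPS dye was added for 30 min; fluorescence was read at 490/535 nm (monomers) and 540/590 nm (aggregates).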

[17] = qHTS assay to test for compound auto fluorescence at 590 nm (red) in HEK293 cells (AID 720679)
How it was run: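 We plated HEK293 cells in 10% dialyzed FBS medium, let them adhere for 4-5 hr, then added 23 nL compound. Overnight at 37C and 5% CO2 preceded fluorescence measurement at 540/590nm.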

[18] = qHTS assay to test for compound auto fluorescence at 460 nm (blue) in HEK293 cell free culture (AID 720681)
How it was run: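 Test compounds were pinned into cell-free culture medium (DMEM with 10% FBS) and fluorescence was read directly at Ex/Em 405/460 nm. Signals were expressed as fluorescence equivalents of triamterene, with DMSO vehicle as control.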

[19] = qHTS assay to test for compound auto fluorescence at 590 nm (red) in HEK293 cell free culture (AID 720683)
How it was run: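 Tox21 10K library compounds were pinned into cell-free DMEM with 10% FBS and fluorescence was read at excitation 540 nm. Activity is expressed as Rose Bengal sodium equivalency.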

[20] = biological target: Glucocorticoid receptor (Homo sapiens) (UniProt P04150); assay: qHTS assay to identify small molecule antagonists of the glucocorticoid receptor (GR) signaling pathway (AID 720692; active means well fitted inhibition curve with a large enough effect in the signal ratio in the repeat runs, not every such curve was filed as active; the % refers to the signal ratio)
How it was run: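 Inhibition of dexamethasone-driven (5 nM final) beta-lactamase expression was measured in GRE-reporter HeLa cells over 18 h at 37C. Fluorescence was read after 2 h with the B/G FRET substrate at room temperature.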

## Cc1c(C2(c3cc(Br)c(O)c(Br)c3C)OS(=O)(=O)c3ccccc32)cc(Br)c(O)c1Br
[1]
  Potency: inactive
[2]
  Potency: inactive
[3]
  Potency: 8.38 µM (active)
[4]
  outcome: inactive
[5]
  outcome: inactive
[6]
  Potency: inactive
[7]
  outcome: inactive
[8]
  outcome: inactive
[9]
  outcome: inactive
[10]
  Potency: inactive
[11]
  outcome: inactive
[12]
  Potency: inactive
[13]
  Potency: inactive

## O=C(O)CCC(=O)OC[C@@H](NC(=O)C(Cl)Cl)[C@H](O)c1ccc([N+](=O)[O-])cc1
[1]
  Potency: inactive
[14]
  Potency: inactive
[3]
  Potency: inactive
[15]
  outcome: inactive
[16]
  Potency: inactive
[4]
  outcome: inactive
[5]
  outcome: inactive
[6]
  Potency: inactive
[17]
  outcome: inactive
[7]
  outcome: inactive
[18]
  Potency: inactive
[8]
  outcome: inactive
[19]
  outcome: inactive
[9]
  outcome: inactive
[10]
  Potency: inactive
[11]
  outcome: inactive
[12]
  Potency: inactive
[13]
  Potency: inactive
[20]
  Potency: inactive

## CNS(=O)(=O)c1cc(C(=O)N2CCC(CCN3C4CCC3CC(n3c(C)nc5ccccc53)C4)(c3cccc(F)c3)CC2)c(Cl)cc1F (configuration not stated)
[1]
  Potency: inactive
[2]
  Potency: inactive
[14]
  Potency: 48.6 µM (active)
[15]
  outcome: inactive
[5]
  outcome: inactive
[6]
  Potency: inactive
[17]
  outcome: inactive
[7]
  outcome: inactive
[18]
  Potency: inactive
[8]
  outcome: inactive
[19]
  outcome: inactive
[9]
  outcome: inactive
[10]
  Potency: inactive
[11]
  outcome: inactive
[12]
  Potency: inactive

## CC(=O)Oc1cccc(O)c1
[1]
  Potency: inactive
[2]
  Potency: inactive
[14]
  Potency: inactive
[15]
  outcome: inactive
[4]
  outcome: inactive
[5]
  outcome: inactive
[6]
  Potency: inactive
[17]
  outcome: inactive
[7]
  outcome: inactive
[18]
  Potency: inactive
[8]
  outcome: inactive
[19]
  outcome: inactive
[9]
  outcome: inactive
[11]
  outcome: inactive
[12]
  Potency: inactive
[13]
  Potency: inactive

## Nc1ccc(NC(=O)c2ccc(N)cc2)cc1
[1]
  Potency: inactive
[2]
  Potency: inactive
[14]
  Potency: inactive
[15]
  outcome: inactive
[16]
  Potency: 1.37 µM (active)
[4]
  outcome: inactive
[5]
  outcome: inactive
[6]
  Potency: inactive
[17]
  outcome: inactive
[18]
  Potency: inactive
[8]
  outcome: inactive
[19]
  outcome: inactive
[9]
  outcome: inactive
[10]
  Potency: inactive
[11]
  outcome: inactive
[12]
  Potency: inactive

## O=C(O)CCCc1c[nH]c2ccccc12
[1]
  Potency: inactive
[2]
  Potency: inactive
[14]
  Potency: inactive
[3]
  Potency: inactive
[15]
  outcome: inactive
[5]
  outcome: inactive
[17]
  outcome: inactive
[7]
  outcome: inactive
[18]
  Potency: inactive
[8]
  outcome: inactive
[19]
  outcome: inactive
[9]
  outcome: inactive
[11]
  outcome: inactive
[12]
  Potency: inactive
[13]
  Potency: inactive
[20]
  Potency: inactive

## CC(=O)C(C)=O
[1]
  Potency: inactive
[2]
  Potency: inactive
[14]
  Potency: inactive
[3]
  Potency: inactive
[5]
  outcome: inactive
[6]
  Potency: inactive
[17]
  outcome: inactive
[7]
  outcome: inactive
[18]
  Potency: inactive
[8]
  outcome: inactive
[19]
  outcome: inactive
[9]
  outcome: inactive
[10]
  Potency: inactive
[11]
  outcome: inactive
[12]
  Potency: inactive
[13]
  Potency: inactive
[20]
  Potency: inactive

## O=C(O)CCC(=O)c1ccc(-c2ccccc2)cc1
[1]
  Potency: inactive
[2]
  Potency: inactive
[14]
  Potency: inactive
[3]
  Potency: inactive
[5]
  fluorescence, % of fluorescein control: 0.0165% [at 18.6 µM]
[17]
  fluorescence, % of fluorescent control: -0.0888% [at 18.6 µM]
[7]
  fluorescence, % of fluorescein: -0.008% [at 18.6 µM]
[18]
  fluorescence, % of fluorescent control: 0.0648% [at 18.6 µM]
[8]
  activity change: 0.0155% [at 18.6 µM]
[19]
  fluorescence, % of fluorescent control: 0.387% [at 18.6 µM]
[9]
  fluorescence, % of Rose Bengal: -0.0571% [at 18.6 µM]
[10]
  fluorescence, % of fluorescent control: -0.0525% [at 18.6 µM]
[11]
  fluorescence, % of fluorescein control: -0.127% [at 18.6 µM]
[12]
  fluorescence, % of fluorescent control: -0.0799% [at 18.6 µM]
[13]
  Potency: inactive
